For 23 molecules, max response, outcome and Potency results are on record in PubChem BioAssay (NCATS).

For assay [1], the system named is CRL-7250. As to the kind of experiment: Cytotoxic Profiling of Annotated Libraries Using Quantitative High-Throughput Screening (AID 1296008). Further: potency means the concentration at half of the fitted maximal effect. On max response: on the % scale 0 is the no-effect control and ±100 the full control effect. As to conditions: Five cell lines viability, CellTiter-Glo ATP luminescence, 48-72 h; max response: stronger effect = lower value. The procedure, abridged: (§1)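 Cells exposed to compounds for 48 or 72 hr at 37 degrees Celsius. Viability read as ATP-coupled luminescence with CellTiter-Glo after 10 min at room temperature.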
On the technique in general: Cellular ATP, detected with luciferase, serves as a proxy for viable cell number.

Assay [2] relates to HaCat. The assay is described as above. The settings on record: Five cell lines viability, CellTiter-Glo ATP luminescence, 48-72 h; max response: stronger effect = lower value. The procedure, abridged: as §1
Assay [3] has as its system KB-3-1. The description is as above. The settings on record: Five cell lines viability, CellTiter-Glo ATP luminescence, 48-72 h; max response: stronger effect = lower value. The procedure, abridged:
as §1

Assay [4] relates to NIH3T3. The description is as above. As to conditions: Five cell lines viability, CellTiter-Glo ATP luminescence, 48-72 h; max response: stronger effect = lower value. The procedure, abridged:
as §1

In assay [5] the test system is HACAT. In words: qHTS assay to identify novel small-molecules to repurpose for Merkel cell carcinoma treatment (AID 1296009). As to conditions: MCC and control cell lines, CellTiter-Glo viability, 72 h; at 44.8 µM (top of the series) unless noted. The procedure, abridged:
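Cells were treated for 72 hr at 37 degree celsius with compounds in 8- or 11-point dose response. Viability was read by CellTiter-Glo luminescence, normalized to no-cell (cytotoxicity) and DMSO controls.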

The subject of assay [6] is ICS. In words: qHTS profiling for inhibitors of Plasmodium falciparum proliferation (AID 504749). Further: potency means the concentration at half of the fitted maximal effect. As to conditions: P. falciparum in erythrocytes, SYBR Green DNA, 72 h; series mostly up to 28.7 µM. The procedure, abridged:
(§2)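 P. falciparum-infected erythrocytes (0.3% parasitemia, 2.5% hematocrit) incubated with compound 72 h at 37 C, 5% CO2. Parasite DNA detected by SYBR Green after lysis, overnight at room temperature; normalised to 0.29 uM artemisinin and DMSO.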
(In general: In qHTS, concentration-response curves come from the screen itself.)

In assay [7] the test system is N140. Described as above. The settings on record: P. falciparum in erythrocytes, SYBR Green DNA, 72 h; series mostly up to 28.7 µM. The procedure, abridged:
as §2

Assay [8] relates to P93_24. The description is as above. The settings on record: P. falciparum in erythrocytes, SYBR Green DNA, 72 h; series mostly up to 28.7 µM. The procedure, abridged: as §2
For assay [9], the system named is P94_40. The description is as above. As to conditions: P. falciparum in erythrocytes, SYBR Green DNA, 72 h; series mostly up to 28.7 µM. The procedure, abridged:
as §2

The test system of assay [10] is PAD. The description is as above. The settings on record: P. falciparum in erythrocytes, SYBR Green DNA, 72 h; series mostly up to 28.7 µM. The procedure, abridged: as §2
Assay [11] relates to PC15. Described as above. As to conditions: P. falciparum in erythrocytes, SYBR Green DNA, 72 h; series mostly up to 28.7 µM. The procedure, abridged:
as §2

In assay [12] the test system is PC26. The description is as above. The settings on record: P. falciparum in erythrocytes, SYBR Green DNA, 72 h; series mostly up to 28.7 µM. The procedure, abridged: as §2
Assay [13] deals with SC27B. Described as above. As to conditions: P. falciparum in erythrocytes, SYBR Green DNA, 72 h; series mostly up to 28.7 µM. The procedure, abridged:
as §2

Assay [14] relates to TAB109. The description is as above. The settings on record: P. falciparum in erythrocytes, SYBR Green DNA, 72 h; series mostly up to 28.7 µM. The procedure, abridged:
as §2

In assay [15] the test system is TAB113. The assay is described as above. As to conditions: P. falciparum in erythrocytes, SYBR Green DNA, 72 h; series mostly up to 28.7 µM. The procedure, abridged:
as §2

In assay [16] the test system is TAB165. The assay is described as above. The settings on record: P. falciparum in erythrocytes, SYBR Green DNA, 72 h; series mostly up to 28.7 µM. The procedure, abridged: as §2
Assay [17] concerns HEK293. In words: Cytotoxic Profiling of Annotated Libraries Using Quantitative High-Throughput Screening (AID 1296008). Further: potency means the concentration at half of the fitted maximal effect. On max response: on the % scale 0 is the no-effect control and ±100 the full control effect. As to conditions: Five cell lines viability, CellTiter-Glo ATP luminescence, 48-72 h; max response: stronger effect = lower value. The procedure, abridged: as §1

Results filed as inconclusive are left out. Values without a mark were called inactive. Activity calls are given as the source filed them. The call rests on the fitted dose curve; in most records, active means well fitted inhibition curve with a large enough effect; inconclusive means small, poorly fitted or top-dose-only effect; inactive means flat fitted curve, though single readings scatter.
Further: nearly all actives have a fitted effect of over 60% in size.

`CN(C)CCOC1=Cc2ccccc2Sc2ccc(Cl)cc21`: the max response in [1] is -2.09%; in assay [3], -15.8%; in [4] it was -0.0906%. Besides, the result in assay [2] and in assay [5] was inactive.
For the molecule `CC1CC(=O)NN=C1c1ccc(NCC(C)(C)NCC(O)COc2cc(Cl)ccc2C#N)cc1` (centres undefined), the max response was -11.5% in [1], -12.2% in assay [2], -1.42% in [3] and -20.4% in assay [4].
In the same order, the values of `CCCCC(=O)OCC(=O)[C@H]1[C@H](C)C[C@H]2[C@@H]3C[C@H](F)C4=CC(=O)C=C[C@]4(C)[C@@]3(F)[C@@H](O)C[C@@]21C` are -1.6%, 1.04%, -3.44% and -6.1%.
For `COc1cc2nc(Cl)nc(N)c2cc1OC`, the outcome in assay [1] was inactive. Moreover, the max response in [2] is 0.108%; in assay [4], -0.129%.
Take `Nc1c2ccccc2nc2ccccc12`: the Potency is 7.94 µM (active) in [6]; 5.01 µM (active) in assay [7]; 7.08 µM (active) in [8]; 5.62 µM (active) in assay [9]; 7.94 µM (active) in [10]; 11.2 µM (active) in assay [11]. The Potency is 15.1 µM (active) in assay [12]; 10 µM (active) in [13]; 7.08 µM (active) in [14]; 10 µM (active) in [15]; 8.91 µM (active) in assay [16]; 8.41 µM (active) in assay [1]. For the same molecule, the Potency was 5.96 µM (active) in assay [17] and 21.1 µM (active) in assay [4].
As to `CC[N+](CC)(CC)CCOC(=O)C(C1CCCC1)C1CCCC1`, the call in assay [1] was inactive. Moreover, the max response in [2] is -3.44%; in assay [3] it was 9.62%; in assay [4], -5.66%.
As for `Cc1nn(-c2ccccc2)c(C)c1/C=N/N1CCN(Cc2ccccc2)CC1`, the max response in assay [1] was 4.78%; in assay [2], -14.9%; in assay [3], 8.96%; in assay [4], 3.85%.
As to `O=C(NO)c1ccccc1`, the max response in [1] is -19.7%; in [2] it was 4.14%; in assay [3], -12.1%; in [4] it was -4.92%.
Take `CN(C)CCOC(c1ccccc1)c1ccc(Br)cc1` (centres undefined): the max response is -20.9% in assay [1], 1.11% in [2] and -1.24% in assay [4].
The matching figures for `O=C1NC(=O)/C(=C/c2ccc3c(c2)OC(F)(F)O3)S1`: 4.23%, -3.64% and -4.12%.
In the case of `CN1CC[C@H](c2c(O)cc(O)c3c(=O)cc(-c4ccccc4Cl)oc23)[C@H](O)C1`, the Potency in assay [1] was 0.266 µM (active); in assay [2], 0.75 µM (active); in assay [3], 1.03 µM (active).
Regarding `O=[N+]([O-])c1ccc(-c2nc(-c3ccc(F)cc3)c(-c3ccncc3)[nH]2)cc1`, the result in assay [1] was inactive. Further, the max response in [2] is -22.5%.
On to `c1ccc(C(O[C@H]2CCCN(CCc3ccc4c(c3)OCO4)C2)c2ccccc2)cc1`, for which the max response in assay [1] is -1.12%; in assay [2], 0.583%; in assay [3], -8.06%; in assay [4], -0.771%.
Consider `CC(C)(C)c1ccc(C(=O)CCCCl)cc1`, for which the result in assay [1] and in [4] was inactive. In assay [2], the max response is 3.33%.
Consider `CCCCCCCCCCCCCCCC[n+]1ccccc1`, for which the Potency in assay [6] is 2.51 µM (active); in assay [7] it was 8.91 µM (active); in assay [8], 7.94 µM (active); in assay [9], 8.91 µM (active); in assay [10], 12.6 µM (active); in [11], 10 µM (active). In addition, the Potency is 12 µM (active) in assay [12]; 10 µM (active) in assay [13]; 8.91 µM (active) in assay [14]; 5.01 µM (active) in assay [15]; 4.47 µM (active) in assay [16]; 1.5 µM (active) in assay [1]. In addition, the figures for the Potency in [2], in assay [3] and in assay [4] were 5.96 µM (active), 14.6 µM (active) and 16.8 µM (active), respectively.
For the molecule `OCc1c[nH]c2ccccc12`, the Potency in [17] was 21.7 µM (active). Also, in [3], the max response is -7.74%.
For the molecule `OC1(c2ccc(Cl)c(C(F)(F)F)c2)CCN(CCCC(c2ccc(F)cc2)c2ccc(F)cc2)CC1`, the Potency is 8.41 µM (active) in [17] and 23.1 µM (active) in assay [3].
`CCOC(=O)Cn1cccc1-c1nc(-c2ccc(OC)cc2)c(-c2ccc(OC)cc2)s1`: the Potency in [17] is 8.2 µM (active). Also, the max response in assay [2] was -29.1%; in assay [3], 5.97%. Further, the molecule was called inactive in assay [4].
In the case of `Cc1c(C)c2c(c(C)c1OC(=O)CCC(=O)OCCO)CC[C@@](C)(CCC[C@H](C)CCC[C@H](C)CCCC(C)C)O2`, the max response in assay [1] was -109%; in assay [3], -31.1%; in [4], -19.3%.
`Brc1ccccc1-c1ccccc1`: the max response is -9.62% in assay [17], -6.21% in assay [2], -3.53% in [3] and -3.48% in [4].
In the case of `CC(C)=CCC/C(C)=C/CC/C(C)=C/C(=O)OCC(=O)[C@@]1(O)CC[C@H]2[C@@H]3CCC4=CC(=O)C=C[C@]4(C)[C@H]3[C@@H](O)C[C@@]21C`, the Potency in [17] was 10.6 µM (active).
`Nc1cccc2c(N)cccc12`: the Potency in assay [17] is 34.4 µM (active). Further, in assay [2], the molecule was classed as inactive. Also, the max response in assay [3] is 15.8%. In addition, the outcome in assay [5] is “inactive [at 92 µM]”.
Regarding `O=C(OCCN1CCOCC1)c1cccnc1Nc1cccc(C(F)(F)F)c1`, the max response was -4.59% in [1] and -0.363% in assay [4]. Further, the result in assay [2] and in assay [5] was inactive.
